Assay results reported in PMC11062922 (Nature Chemical Biology, 2023).
Where two headings read alike, the source gives them in different places.

What was measured:
Design in all cases: species or system human, MV4-11 + K-562 + COLO205 + SK-N-BE2 + OVCAR-8
ADCK3 = settings: read-out: apparent Kd, n = 1
AKT1 = settings: read-out: apparent Kd; compound concentrations: 100 nM and 1000 nM (sheet 'Samples'), CATDS: 7.0300825665370006E-2; n = 1
AKT2 = settings: read-out: apparent Kd; compound concentrations: 100 nM and 1000 nM (sheet 'Samples'), CATDS: 7.1049746121653101E-2; n = 1
AKT3 = settings: read-out: apparent Kd, n = 1
CAMK4 = settings: read-out: apparent Kd; compound concentrations: 100 nM and 1000 nM (sheet 'Samples'), CATDS: 6.2704005161184906E-2; n = 1
CSNK1A1 = settings: read-out: apparent Kd; compound concentrations: 100 nM and 1000 nM (sheet 'Samples'), CATDS: 6.8994714696940407E-2; n = 1
MAP2K1 = settings: read-out: apparent Kd; compound concentrations: 100 nM and 1000 nM (sheet 'Samples'), CATDS: 7.1306793514003305E-2; n = 1
MAP2K2 = settings: read-out: apparent Kd; compound concentrations: 100 nM and 1000 nM (sheet 'Samples'), CATDS: 7.3872380173305399E-2; n = 1
MAPK9 = settings: read-out: apparent Kd; compound concentrations: 100 nM and 1000 nM (sheet 'Samples'), CATDS: 6.4176537599483302E-2; n = 1
NQO1 = settings: read-out: apparent Kd, compound concentrations: 100 nM and 1000 nM (sheet 'Samples'), n = 1
PIM2 = settings: read-out: apparent Kd, compound concentrations: 100 nM and 1000 nM (sheet 'Samples'), n = 1
PYGL = settings: read-out: apparent Kd; compound concentrations: 100 nM and 1000 nM (sheet 'Samples'), CATDS: 6.9677029727435405E-2; n = 1
RIOK2 = settings: read-out: apparent Kd; compound concentrations: 100 nM and 1000 nM (sheet 'Samples'), CATDS: 6.63813283152343E-2; n = 1
SMC4 = settings: read-out: apparent Kd; compound concentrations: 100 nM and 1000 nM (sheet 'Samples'), CATDS: 6.4174106680799994E-2; n = 1
ERCC2 = settings: read-out: apparent Kd; compound concentrations:100 nM and 1000 nM (sheet 'Samples'); n = 1
MAP4K5 = settings: read-out: apparent Kd; compound concentrations:100 nM and 1000 nM (sheet 'Samples'); n = 1
MAP2K5 = settings: read-out: apparent Kd; compound concentrations: 100 nM and 1000 nM (sheet 'Samples'), CATDS: 0.16534591084459199; n = 1
TNK1 = settings: read-out: apparent Kd; compound concentrations: 100 nM and 1000 nM (sheet 'Samples'), CATDS: 0.23807616191270001; n = 1
BRAF = settings: read-out: apparent Kd; compound concentrations:100 nM and 1000 nM (sheet 'Samples'); n = 1
NNT = settings: read-out: apparent Kd; compound concentrations:100 nM and 1000 nM (sheet 'Samples'); n = 1
RIPK2 = settings: read-out: apparent Kd; compound concentrations:100 nM and 1000 nM (sheet 'Samples'); n = 1
STK26 = settings: read-out: apparent Kd; compound concentrations:100 nM and 1000 nM (sheet 'Samples'); n = 1
GALK1 = settings: read-out: apparent Kd; compound concentrations: 100 nM and 1000 nM (sheet 'Samples'), CATDS: 0.119899430557505; n = 1
MAPK14 = settings: read-out: apparent Kd; compound concentrations: 100 nM and 1000 nM (sheet 'Samples'), CATDS: 0.15490410585255601; n = 1
MAPK1 = settings: read-out: apparent Kd; compound concentrations: 100 nM and 1000 nM (sheet 'Samples'), CATDS: 0.12427254642557201; n = 1
PIK3CD = settings: read-out: apparent Kd, n = 1
STK16 = settings: read-out: apparent Kd; compound concentrations: 100 nM and 1000 nM (sheet 'Samples'), CATDS: 0.13061388910889801; n = 1
ADCK1 = settings: read-out: apparent Kd; compound concentrations:100 nM and 1000 nM (sheet 'Samples'); n = 1
CIT = settings: read-out: apparent Kd; compound concentrations:100 nM and 1000 nM (sheet 'Samples'); n = 1
CSNK1D = settings: read-out: apparent Kd; compound concentrations:100 nM and 1000 nM (sheet 'Samples'); n = 1
CSNK1E = settings: read-out: apparent Kd; compound concentrations:100 nM and 1000 nM (sheet 'Samples'); n = 1
DJA1 = tested on: T1, DJA1; settings: read-out: apparent Kd; compound concentrations:100 nM and 1000 nM (sheet 'Samples'); n = 1
T1 construct: gene DNAJA1

GAK = settings: read-out: apparent Kd; compound concentrations:100 nM and 1000 nM (sheet 'Samples'); n = 1
IARS = settings: read-out: apparent Kd; compound concentrations:100 nM and 1000 nM (sheet 'Samples'); n = 1
PRKACB = settings: read-out: apparent Kd; compound concentrations:100 nM and 1000 nM (sheet 'Samples'); n = 1
PRKCD = settings: read-out: apparent Kd; compound concentrations:100 nM and 1000 nM (sheet 'Samples'); n = 1
PRKCQ = settings: read-out: apparent Kd; compound concentrations:100 nM and 1000 nM (sheet 'Samples'); n = 1
PRKD2 = settings: read-out: apparent Kd; compound concentrations:100 nM and 1000 nM (sheet 'Samples'); n = 1
PRKD3 = settings: read-out: apparent Kd; compound concentrations:100 nM and 1000 nM (sheet 'Samples'); n = 1
TNIK = settings: read-out: apparent Kd; compound concentrations:100 nM and 1000 nM (sheet 'Samples'); n = 1
[1] = compound concentrations:100 nM and 1000 nM (sheet 'Samples')

## O=C(NC1CCN(c2ccnc(Nc3ccc(F)cc3)n2)C1)c1cc2ccccc2s1 (stereo not shown) [GSK1379716A]
ADCK3; compound concentrations: 100 nM and 1000 nM (sheet 'Samples'), CATDS: 8.9568558281788502E-2
  potency estimated from few doses: 1140 nM
AKT1
  potency estimated from few doses: 1780 nM
AKT2
  potency estimated from few doses: 1740 nM
AKT3; compound concentrations: 100 nM and 1000 nM (sheet 'Samples'), CATDS: 7.9002074728764499E-2
  potency estimated from few doses: 1420 nM
CAMK4
  potency estimated from few doses: 2280 nM
CSNK1A1
  potency estimated from few doses: 1850 nM
MAP2K1
  potency estimated from few doses: 1730 nM
MAP2K2
  potency estimated from few doses: 1610 nM
MAPK9
  potency estimated from few doses: 2160 nM
NQO1; CATDS: 8.1829364824624801E-2
  potency estimated from few doses: 1330 nM
PIM2; CATDS: 7.6487231298609404E-2
  potency estimated from few doses: 1500 nM
PYGL
  potency estimated from few doses: 1810 nM
RIOK2
  potency estimated from few doses: 2010 nM
SMC4
  potency estimated from few doses: 2160 nM

## Nc1ncc(-c2cccnc2)c2scc(-c3ccc4c(c3)CCN4C(=O)Cc3ccccc3)c12 [GSK683281A]
ADCK3; [1]
  potency estimated from few doses: 760 nM
ERCC2
  potency estimated from few doses: 1560 nM
MAP4K5
  potency estimated from few doses: 1560 nM

## COc1cc2nccc(Nc3cccc(Oc4ccccc4)c3)c2cc1OC.Cl [GW284543A]
ADCK3; compound concentrations: 100 nM and 1000 nM (sheet 'Samples'), CATDS: 0.252282452250228
  potency estimated from few doses: 949 nM
AKT3; compound concentrations: 100 nM and 1000 nM (sheet 'Samples'), CATDS: 0.185918724063731
  potency estimated from few doses: 1710 nM
MAP2K5
  potency estimated from few doses: 2260 nM
NQO1; CATDS: 0.18486916507509299
  potency estimated from few doses: 1730 nM
TNK1
  potency estimated from few doses: 1050 nM

## CN(C)CCOc1ccc(-c2nc(-c3ccc4c(c3)CC/C4=N/O)c(-c3ccncc3)[nH]2)cc1 [SB-590885_KCGS]
ADCK3; [1]
  potency estimated from few doses: 1150 nM
AKT3; [1]
  potency estimated from few doses: 1900 nM
BRAF
  potency estimated from few doses: 88.6 nM
NNT
  potency estimated from few doses: 1680 nM
RIPK2
  potency estimated from few doses: 679 nM
STK26
  potency estimated from few doses: 2210 nM

## Cc1ccc(NC(=O)c2ccnc(N3CCN(C)CC3)c2)cc1-c1ccc(C(=O)NCC2CC2)cc1 [GW775604X]
ADCK3; compound concentrations: 100 nM and 1000 nM (sheet 'Samples'), CATDS: 0.117650755909267
  potency estimated from few doses: 1660 nM
GALK1
  potency estimated from few doses: 1570 nM
MAPK14
  potency estimated from few doses: 840 nM
MAPK1
  potency estimated from few doses: 1430 nM
PIK3CD; compound concentrations: 100 nM and 1000 nM (sheet 'Samples'), CATDS: 0.661841764967533
  potency estimated from few doses: 59 nM
PIM2; CATDS: 0.117779820663657
  potency estimated from few doses: 1650 nM
STK16
  potency estimated from few doses: 1250 nM

## Cc1n[nH]c2ccc(-c3cc(OC[C@@H](N)Cc4ccccc4)cnc3-c3ccoc3)cc12.Cc1n[nH]c2ccc(-c3cc(OC[C@@H](N)Cc4ccccc4)cnc3-c3ccoc3)cc12.O=C(O)C(F)(F)F.O=C(O)C(F)(F)F [GSK507358A]
ADCK1
  potency estimated from few doses: 1140 nM
CIT
  potency estimated from few doses: 1120 nM
CSNK1D
  potency estimated from few doses: 711 nM
CSNK1E
  potency estimated from few doses: 1160 nM
DJA1
  potency estimated from few doses: 890 nM
GAK
  potency estimated from few doses: 1500 nM
IARS
  potency estimated from few doses: 2080 nM
PIK3CD; [1]
  potency estimated from few doses: 108 nM
PRKACB
  potency estimated from few doses: 1740 nM
PRKCD
  potency estimated from few doses: 1510 nM
PRKCQ
  potency estimated from few doses: 1580 nM
PRKD2
  potency estimated from few doses: 690 nM
PRKD3
  potency estimated from few doses: 353 nM
TNIK
  potency estimated from few doses: 141 nM
